Tcruzi prolif – blocks T. cruzi growth in NIH3T3 culture | inhibition, % at 8.34 µM | hit rate 5.9% among 77,000 | T. cruzi beta-gal in NIH3T3, GalScreen luminescence, 90 h;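 active means mean inhibition above about 93%, with at least 55% of replicates each passing it, limit read from the data, passing the limit was not always enough; inconclusive means only one of those two conditions holds; inactive means neither condition holds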
C diff HTS – C. difficile growth inhibition; Clostridium difficile clinical isolate growth, OD600, 24 h; hits give low values; growth activity, negative = inhibition, % at 16 µg/mL (by protocol); hit rate 0.25% among 86,000; AID 1259249;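 active means mean growth activity at or below -80% and every replicate also at or below -80%; inconclusive means mean at or below -80% but some replicate above -80%; inactive means mean growth activity above -80%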;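 further: 0% = DMSO wells and -100% = levofloxacin 16 µg/mL wells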
Pf Dd2 growth – blocks growth of Plasmodium falciparum Dd2 parasites | hit rate 2.3% among 94,000 | AID 1159554 | activity change, % at 10 µM | P. falciparum Dd2 growth, SYBR Green, 72 h; hits give low values; in the data active means activity change below about -80%; inconclusive means no clear call, values can overlap the other calls
* = called active by the depositor; ? = inconclusive; . = no result shown; ! = not active in a repeat. Only some compounds are listed: those with a hit (about 6.8% of all), similar ones and a draw of the others.

SMILES	Tcruzi prolif	C diff HTS	Pf Dd2 growth
COc1ccc(C#Cc2ccc([C@H]3[C@@H](CO)N4CCCCN(C(=O)Nc5cccc(F)c5)C[C@H]34)cc2)cc1	66	-89*	?
CCCC#Cc1ccc2c(c1)O[C@@H](CN(C)C(=O)c1ccccc1F)[C@@H](C)CN([C@H](C)CO)S2(=O)=O	66	11	-77
CCC(=O)N1C[C@H](C)[C@H](OC)CN(C)C(=O)c2cc(NC(=O)NC3CCCC3)ccc2OC[C@@H]1C	.	-9	7
COc1ccc(S(=O)(=O)Nc2cccc3c2O[C@@H](CN(C)C(=O)Nc2ccc4c(c2)OCO4)[C@H](C)CN([C@H](C)CO)C3=O)cc1	23	2	13
COc1ccccc1C#Cc1ccc([C@@H]2[C@@H](C#N)N(C(=O)C3CCC3)[C@@H]2CO)cc1	80	13	-11
CCCN(C)C[C@H]1OCCCC[C@@H](C)Oc2ccc(NS(=O)(=O)c3ccc(Cl)cc3)cc2C(=O)N([C@@H](C)CO)C[C@H]1C	33	9	-86*
Cc1cccc(-c2ccc([C@@H]3[C@H](CO)N4CCCCN(Cc5cncnc5)C[C@@H]34)cc2)c1	86	0	-27
O=C(C[C@H]1CC[C@H](NC(=O)c2ccc(F)cc2)[C@@H](CO)O1)NCc1ccncn1	8	5	18
C[C@@H]1CN([C@@H](C)CO)C(=O)c2cc(NC(=O)C3CC3)ccc2O[C@@H]1CN(C)Cc1ccc(C(F)(F)F)cc1	77	8	0
O=C(C[C@H]1CC[C@@H]2[C@H](COC[C@@H](O)CN2Cc2ccccc2)O1)N[C@@H]1CCN(Cc2ccccc2)C1	81	4	-32
C[C@@H]1CCCCO[C@H](CN(C)S(=O)(=O)c2ccc(Cl)cc2)[C@@H](C)CN([C@@H](C)CO)C(=O)c2cc(NS(=O)(=O)c3ccc(F)cc3)ccc2O1	86	0	-56
Cc1noc(C)c1S(=O)(=O)Nc1ccc2c(c1)C(=O)N([C@H](C)CO)C[C@@H](C)[C@H](CN(C)S(=O)(=O)c1ccccc1)OCCCC[C@@H](C)O2	42	-6	-69
O=C(C[C@@H]1CC[C@@H]2[C@H](COC[C@@H](O)CN2C(=O)c2ccccc2F)O1)NCc1ccc(-c2ccccc2)cc1	.	3	-86*
COc1ccc2c3c([nH]c2c1)[C@@H](CO)N(Cc1ccncc1)CC31CCN(Cc2ccc(-c3ccccn3)cc2)CC1	.	4	-91*
C/C=C/c1ccc2c(c1)O[C@H](CN(C)C(=O)c1ccc3c(c1)OCO3)[C@H](C)CN([C@H](C)CO)S2(=O)=O	52	-5	-11
CC(C)(C)[S@@](=O)N1Cc2cc(C(=O)NCc3ccncc3)nc(-c3cccc(-c4ccncc4)c3)c2[C@H]1CCO	32	.	-35
CO[C@H]1CN(C)C(=O)c2cc(NC(=O)Cc3ccccc3)ccc2OC[C@H](C)N(C(=O)c2ccccc2F)C[C@H]1C	5	.	-89*
CCC(=O)N1CC2(C1)CN(Cc1cccc(Cl)c1)[C@H](CO)c1[nH]c3cc(OC)ccc3c12	.	-2	-89*
O=C(Nc1ccc(F)cc1)N1C[C@@H]2[C@H](c3ccccc31)[C@@H](CO)N2C(=O)Cc1cccnc1	46	3	5
COc1cccc(S(=O)(=O)N(C)C[C@@H]2Oc3ncc(C#CCC(C)C)cc3C(=O)N([C@H](C)CO)C[C@H]2C)c1	112	1	-48
C[C@H]1CN([C@@H](C)CO)S(=O)(=O)c2ccc(C#Cc3ccccc3)cc2O[C@H]1CN(C)C(=O)Cc1ccccn1	69	-3	-86*
C[C@@H]1CCCCO[C@@H](CN(C)S(=O)(=O)c2ccc(F)cc2)[C@H](C)CN([C@H](C)CO)C(=O)c2cc(NS(=O)(=O)c3ccccc3)ccc2O1	48	17	-55
O=C(C[C@@H]1CC[C@H]2[C@@H](COC[C@@H](O)CN2C(=O)Nc2ccc(C(F)(F)F)cc2)O1)NCC1CCCCC1	.	-100*!	7
Cc1ccc(S(=O)(=O)N(C)C[C@@H]2Oc3ncc(C#CCN(C)C)cc3C(=O)N([C@H](C)CO)C[C@@H]2C)cc1	14	0	5
C[C@@H]1CN([C@H](C)CO)C(=O)c2cc(C#Cc3ccccc3)cnc2O[C@H]1CN(C)C(=O)CCN1CCCCC1	55	13	-90*
COc1cc(CN2C[C@@H]3N[C@H](C2)C3c2ccc(/C=C/c3ccccc3)cc2)cc(OC)c1 (stereo partly specified)	.	11	-88*!
C[C@H]1CN([C@@H](C)CO)C(=O)c2cccc(NC(=O)c3ccncc3)c2O[C@H]1CN(C)Cc1ccc(-c2ccccc2)cc1	107	0	-38
C[C@@H]1CN([C@@H](C)CO)C(=O)c2cc(NS(C)(=O)=O)ccc2O[C@H]1CN(C)S(=O)(=O)c1cccs1	67	.	23
COc1cccc(C#Cc2ccc([C@@H]3[C@@H](CO)N4C(=O)CN(C(=O)c5ccccc5)C[C@@H]34)cc2)c1	.	-5	-91*
CC(C)NC(=O)N(C)C[C@H]1Oc2c(NC(=O)C3CC3)cccc2C(=O)N([C@@H](C)CO)C[C@H]1C	-11	2	7

Compound activity from PubChem BioAssay.
